Reference: PubChem BioAssay AID2289 (National Center for Advancing Translational Sciences (NCATS), 2010)
Hit rate of the full screen: of about 340,000 compounds, about 3,300 (0.97%) were called active. Inconclusive results (about 9%) are left out. The call rests on the fitted dose curve; in most records, active means well fitted inhibition curve with a large enough effect; inconclusive means small, poorly fitted or top-dose-only effect, or effect the other way; inactive means flat fitted curve, though single readings scatter. The list shows a part of the results.

Test: qHTS Assay for Modulators of miRNAs and/or Inhibitors of miR-21; further: nearly all actives have a fitted effect of over 55% in size
Settings: HeLa miR-21-FLuc reporter, luciferase luminescence, 48 h; actives lower the signal
Procedure, shortened: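 HeLa cells stably expressing CMV-driven firefly luciferase with a downstream miR-21 binding sequence, endogenously expressing miR-21, were treated with titrations (up to about 40uM final) for 48 hours at 37 degree Celsius. Luciferase luminescence was read after lysis.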
Potency means the concentration at half of the fitted maximal effect.

Potency, active:
N/C(=N\OC(=O)CSc1ccccc1)c1ccc([N+](=O)[O-])cc1 4.65 µM, COc1ccc(C2=NN(c3ccc(C(=O)O)cc3)C(c3ccc(OC)c(OC)c3)C2)cc1 (centres undefined) 18.5 µM, Cc1cc(N2CCOCC2)n2ncc(-c3ccc(Cl)cc3)c2n1 0.414 µM, COC(=O)c1cc2c(s1)-c1ccc(OC)cc1CC2 6.56 µM, COc1ccccc1Nc1nc(N)nc(CSC(=S)N2CCCCC2)n1 14.7 µM, O=C(O)c1cc(N/N=C/c2ccc(-c3ccccc3)cc2)ccc1Cl 0.233 µM, Cc1nc2cc(-c3ccc(Cl)cc3)nn2c(NCCN(C)C)c1C 5.85 µM, c1ccc(Nc2nnc(-c3cccc4ccccc34)o2)cc1 1.85 µM, O=C(Nc1nnc(SCc2c(Cl)cccc2Cl)s1)C1CCCO1 (centres undefined) 18.5 µM, COc1ccccc1NC(=O)Nc1nc2ccc(S(N)(=O)=O)cc2s1 4.14 µM, O=C(N/N=C/C=C/c1ccccc1)c1cccs1 7.36 µM, CCn1c(=NC(=O)c2ccc3c(c2)OCCO3)sc2c(C)ccc(OC)c21 1.31 µM, O=C(c1ccc(-c2ccc(Cl)cc2Cl)o1)N1CCOCC1 7.36 µM, COc1ccc(-c2c(C)nn(-c3ccccc3)c2N)cc1 5.21 µM, COC(=O)c1ccc(N=NNc2ccc(C(=O)OC)cc2)cc1 0.208 µM, O=C(Nc1ncccc1Cl)c1cc2ccccc2o1 0.656 µM, Cc1nn(C(=O)c2cccs2)c(N)c1-c1ccccc1 5.21 µM, Cc1ccccc1Nc1c(-c2ccc(N3CCOCC3)cc2)nc2cnccn12 4.65 µM, COCCCNC(=O)c1ccc2nc(Cc3ccc(OC)cc3)oc2c1 9.27 µM, COCCC1CCCCN1C(=O)c1ccc2nc(Cc3ccccc3F)oc2c1 (centres undefined) 4.14 µM, CCN(CC)c1ccc(/C=C(/C#N)C(=O)NCc2ccccc2)o1 10.4 µM, CCn1c(SCc2nc3ccccc3s2)nnc1-c1ccccc1 16.5 µM, CCOC(=O)C1CCCN(c2ncnc3c2oc2ccccc23)C1 (centres undefined) 16.5 µM, COc1ccccc1Nc1nc(N)nc(CSC(=S)N2CCOCC2)n1 16.5 µM, COc1ccc(NC(=O)c2ccc(-c3ccccc3Cl)o2)cc1 7.36 µM, Cc1ccccc1-c1nnc(SCc2ccccc2)o1 5.21 µM, Cc1c(-c2nsc(NC(=O)c3cccs3)n2)nnn1-c1ccc(Br)cc1 1.85 µM, Cc1[nH]n(C(N)=S)c(=O)c1N=Nc1ccc2ccccc2c1 1.47 µM, O=C(NC(=S)Nc1ccc(Br)cn1)c1cccs1 0.521 µM, Cn1cc(C(=O)Nc2ccc3c(c2)CCC3)cn1 7.36 µM, Cc1ccc(/C=N/n2c(C)nc3ccccc3c2=O)s1 6.56 µM, Cc1ccc(-c2nnc(SCc3ccccc3)o2)cc1 2.93 µM, CCOC(=O)c1sc2nc3c(cc2c1N)COC(C(C)C)C3 (centres undefined) 0.0414 µM, COc1ccccc1C(=O)NC(=O)Nc1cccc(Cl)c1 0.736 µM, Cc1c(C(=O)NC2CCCCC2)oc2ccc(F)cc12 13.1 µM, O=C1OC(c2ccccc2)=N/C1=C\N1CCCCC1 8.26 µM, COCCCNC(=S)N/N=C/c1ccc(N(C)C)cc1Cl 5.85 µM, Cc1ccccc1NC(=O)c1ccc2ccccc2c1 5.21 µM, COc1cccc(/C(N)=N/OC(=O)Cc2ccccc2[N+](=O)[O-])c1 9.27 µM, O=C(Nc1ccc2ncccc2c1)c1ccccc1Br 1.65 µM, C/C(=N\Nc1ccc(Cl)c(C(=O)O)c1)c1ccccn1 16.5 µM, N#Cc1c(NC(=O)C2CC2)sc2c1CCCCC2 8.26 µM, CCn1cnc2cc(NCc3ccccc3Cl)ccc21 11.7 µM, COc1cccc2cc(-c3nc(-c4ccccc4F)no3)c(=O)oc12 0.185 µM, Nc1nc(-c2ccc(Cl)cc2)nnc1-c1ccc(Br)cc1 2.07 µM, CNc1oc(-c2ccc(Cl)cc2)nc1C#N 3.29 µM, COc1cccc(NC(=O)c2c(-c3ccc(C)cc3)nnc3ccccc23)c1 4.65 µM, O=C(Nc1cc2c(cc1C(=O)O)OCCCO2)c1ccc(C(F)(F)F)cc1 7.36 µM, COc1ccc(OCCN2C(=O)c3cccc(N)c3C2=O)cc1 14.7 µM, CCC(=O)Nc1ccc2c(c1)ncn2-c1ccc(C)cc1 5.21 µM, Cc1ccc2cc(CCNC(=O)c3cccs3)c(=O)[nH]c2c1C 2.93 µM, c1ccc2c(c1)oc1c(N3CCOCC3)ncnc12 16.5 µM, CNc1oc(/C=C/c2ccccc2)nc1C#N 3.29 µM, Cc1c(C(=O)OC2CCC(C)CC2)[nH]c2c1C(=O)CCC2 (centres undefined) 0.464 µM, CC(=O)c1sc(-c2ccc(F)cc2F)nc1C 14.7 µM, Cc1cc(O)c(-c2cc(C(=O)Nc3cccnc3)[nH]n2)cc1C 0.414 µM, Fc1ccc(OCc2nnc(-c3ccccc3Br)o2)c(Cl)c1 13.1 µM, CCOC(=O)c1cnc(-c2ccccc2)nc1N(C)C 7.36 µM, Cc1ccccc1C(=O)OCc1cc(=O)n2nc(C(C)C)sc2n1 2.33 µM, O=C(Cc1cccs1)NCc1cc(Cl)cc(Cl)c1 14.7 µM, O=C(O)C(=O)/C(=C\c1ccsc1)c1ccc2ccccc2n1 1.47 µM, Cc1c(/C=C/C(=O)c2ccc(O)cc2)cnn1C 18.5 µM, N/C(=N\OC(=O)COc1ccc(Cl)cc1Br)c1ccncc1 1.65 µM, CCOC(=O)c1ccc2ncc(-c3ccccc3)nc2c1 1.85 µM, O=C(NCCCn1ccnc1)c1cc(-c2ccccc2)on1 16.5 µM, Fc1ccc(CSc2ccc(-c3ccco3)nn2)cc1 8.26 µM, COc1ccccc1N1CCN(/N=C/c2cccc(Cl)c2)CC1 6.56 µM, O=C(COc1ccccc1Cl)Nc1cccnc1 6.56 µM, Cc1cc2cc(CCNC(=O)c3cccs3)c(=O)[nH]c2cc1C 3.69 µM
